Hits are enriched below; roughly 5.3% of the tested compounds scored in any of these assays.
Tau fluor counter: Counterscreen qHTS for Inhibitors of Tau Fibril Formation, Fluorescence Polarization; Potency, µM (doses to about 57.7 µM), for inactives: at the highest dose activity change, negative = decrease; AID 1463, 2008; tau K18 P301L Alexa594 fluorescence, heparin fibrillization; 280,000 compounds, 0.93% hits; further: potency means the concentration at half of the fitted maximal effect; nearly all actives have a fitted effect of over 55% in size
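Human K18 P301L tau (15 uM unlabeled plus 0.24 uM Alexa 594-labeled, final) in 100 mM sodium acetate pH 7 was mixed with compound and 20 uM heparin and incubated 6 hr at 37 C.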
Sfp PPTase inh: qHTS Assay for Inhibitors of Bacillus subtilis Sfp phosphopantetheinyl transferase (PPTase). 310,000 compounds, 3.5% hits. 4'-phosphopantetheinyl transferase ffp (Bacillus subtilis), Q9F4F7. AID 1490, 2009. Biochemical Sfp PPTase activity, qHTS. Potency, µM, inactives show largest response in the series, negative = inhibition, hits mostly inhibitors;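 further: the enzyme is Sfp with the accession as filed and its product quenches rhodamine fluorescence; potency means the concentration at half of the fitted maximal effect; 0% = enzyme reaction without inhibitor and -100% = no enzyme wells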
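Buffer: 50 mM Hepes-Na pH 7.6, 10 mM MgCl2, 0.01% Nonidet P-40, 0.01% BSA. Enzyme 15 nM, pre-exposed to compound 15 min; substrates then added and fluorescence change tracked over 30 min.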
Tau fibril ThT: qHTS for Inhibitors of Tau Fibril Formation, Thioflavin T Binding; recombinant tau K18 P301L (four-repeat tau fragment), heparin-induced fibrillization, ThT fluorescence; AID 1460, 2008; Microtubule-associated protein tau (Homo sapiens), P10636; Potency, µM (doses to about 57.4 µM), for inactives: at the top dose activity, negative = inhibition, usual class: inhibitors; 270,000 compounds, 2.1% hits; further: potency means the concentration at half of the fitted maximal effect; nearly all actives have a fitted effect of over 55% in size
Target sequence (P10636 561-689 P618L limits assumed): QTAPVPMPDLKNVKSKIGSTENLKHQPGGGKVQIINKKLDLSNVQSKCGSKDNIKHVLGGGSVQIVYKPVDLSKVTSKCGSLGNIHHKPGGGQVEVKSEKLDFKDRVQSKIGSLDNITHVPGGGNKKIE
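K18 P301L tau (15 uM + 0.24 uM Alexa 594-tagged), heparin 20 uM, NaOAc pH 7, 6 h 37 C; ThT 30 uM, 1 h RT, ex 450/em 510 nm.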
Coupling enz: qHTS Assay for Inhibitors of Fructose-1,6-bisphosphate Aldolase from Giardia Lamblia: Coupling assay counterscreen | 290,000 compounds, 0.67% hits | activity change, negative = inhibition, % at 58.2 µM, hits read low | coupling enzyme system counterscreen, AmpLite Red fluorescence; in the data active means activity change below about -30%
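Coupling enzymes only (glyceraldehyde-3-phosphate) + compound, at 57.5 uM final, 10 min RT; add substrate/coupling/AmpLite Red mix, 20 min RT; fluorescence ex 525/em 598 nm. Actives flag coupling-system interference.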
JMJD2E inh: qHTS Assay for Inhibitors of Human Jumonji Domain Containing 2E (JMJD2E) | 230,000 compounds, 1.6% hits | JMJD2E catalytic domain, FDH-coupled NADH fluorescence (FDH is formaldehyde dehydrogenase) | Lysine-specific demethylase 4E (Homo sapiens), B2RXH2 | AID 2147, 2009 | Potency, µM (titrated, usually from 57.1 µM), without a hit: at the highest dose activity change, negative = inhibition, hits mostly inhibitors; active means well fitted inhibition curve with a large enough effect, not every such curve was filed as active; inconclusive means small, poorly fitted or top-dose-only effect, or another doubt; inactive means no such curve, though single readings can be large or run the other way;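 further: potency means the concentration at half of the fitted maximal effect; 0% = wells with enzyme and -100% = buffer wells without enzyme; nearly all actives have a fitted effect of over 50% in size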
Target sequence (B2RXH2 1-337 limits assumed): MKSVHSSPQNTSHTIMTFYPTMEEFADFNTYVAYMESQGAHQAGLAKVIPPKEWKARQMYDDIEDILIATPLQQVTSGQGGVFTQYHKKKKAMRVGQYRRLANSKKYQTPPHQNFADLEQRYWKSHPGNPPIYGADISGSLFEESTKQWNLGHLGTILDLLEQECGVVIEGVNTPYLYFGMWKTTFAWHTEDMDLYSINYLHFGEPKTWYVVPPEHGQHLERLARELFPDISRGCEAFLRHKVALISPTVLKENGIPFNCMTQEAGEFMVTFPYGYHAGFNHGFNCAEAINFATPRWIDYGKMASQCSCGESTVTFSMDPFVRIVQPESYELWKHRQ
Tau FP inhib: qHTS for Inhibitors of Tau Fibril Formation, Fluorescence Polarization | Microtubule-associated protein tau (Homo sapiens), P10636 | K18 P301L tau heparin fibrillization, Alexa594 FP, 6 h | Potency, µM (highest dose often 57.7 µM), for the others: top-dose activity, negative = inhibition, most hits filed as inhibitors | 280,000 compounds, 0.39% hits | AID 1468, 2008; further: potency means the concentration at half of the fitted maximal effect; nearly all actives have a fitted effect of over 55% in size
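Human K18 P301L fragment (15 uM unlabeled plus 0.24 uM Alexa 594-labeled) in 100 mM sodium acetate pH 7 with compound, aggregation induced by 20 uM heparin for 6 hr at 37 C. ThT (30 uM) added for 1 hr, then Alexa 594 FP read.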
An asterisk follows results filed as active; ? = inconclusive; · = not tested or not shown; [ ] = dose if it differs, or a comment. Unless noted, the call rests on the fitted dose curve; in most records, active means well fitted curve in the direction sought with a large enough effect; inconclusive means small, poorly fitted or top-dose-only effect, or another doubt; inactive means no such curve, though single readings can be large; an effect the other way counts as inactive or inconclusive. Unless noted, on the % scale 0 is the no-effect control and ±100 the full control effect.

SMILES | Tau fluor counter | Sfp PPTase inh | Tau fibril ThT | Coupling enz | JMJD2E inh | Tau FP inhib
COC(=O)c1sc(C(=O)OC)c(C(=O)OC)c1C(=O)OC | 2% | 26% | -5% | 5 | 3% | -4%
CN1CCC(CNC(=O)Nc2csc3ccccc23)CC1 | -19% | 79µM* | ? | 1 | -6% | 13%
COc1ccc(CNC(=O)c2sc(=S)n(-c3ccc(OC)cc3)c2N)cc1 | -20% | 20µM* | -4% | -10 | -3% | -14%
CCOc1ccc(C(=O)CSCCC(=O)O)cc1 | -6% | 25µM* | ? | 1 | -8% | -7%
Cc1[nH]c2ccccc2c1CCCO | 2% | 18% | 6% | -1 | ? | 3%
O=C(Cc1n[nH]c(=O)[nH]c1=O)N/N=C/c1ccccc1O | -7% | 16% | -9% | 3 | 14µM* | -3%
CN(C)c1ccc(N=Nc2nc3ccccc3n2C)cc1 | 13µM*[quencher] | -17% | 0.5µM* | -3 | -4% | ?
COc1ccc(C2=Nn3c(nnc3-c3ccc(OC)c(OC)c3)SC2)cc1 | · | -6% | · | 0 | · | ·
COc1cc(/C=C2/SC(=S)N(CC3CCCO3)C2=O)ccc1O (stereo not given) | 11µM*[quencher] | ? | 14µM* | 0 | -3% | 11%
CCOc1ccccc1NC(=S)Nc1ccccc1F | -9% | ? | -13% | -2 | -4% | -3%
O=C1CCCCC1c1cccc2ccccc12 (stereo not given) | · | 11% | · | -1 | 2% | ·
CCOc1ccc(-c2cnc(NCc3cccc(Cl)c3)n2C)cc1 | -22% | · | ? | · | · | 12%
CN(C)c1cccc2c1c(NS(=O)(=O)c1cn(C)cn1)nn2C | · | 32µM* | · | · | · | ·
O=C(c1cccc(F)c1)N1CCC2(CC1)CN(c1ccccn1)C2 | · | -6% | · | 1 | · | ·
O=C(Nc1cccc(F)c1)N1CC2(CCN(C(=O)c3ccco3)CC2)C1 | · | -13% | · | 3 | · | ·
CC(=C\C(=O)O)/C(=C/c1ccco1)C(=O)O | -22% | -5% | ? | 0 | ? | ?
CCn1c(NN)nc2sc3c(c2c1=O)CCC3 | ? | 56µM* | ? | -1 | ? | -6%
CC(C)[C@H](NC(=O)CNC(=O)OC(C)(C)C)C(=O)N[C@H](C=O)C(C)C | -2% | 27% | -6% | · | · | -5%
CC(C)c1cccc2nc3c(c(C(C)(C)C)c12)Cn1c-3cccc1=O | -12% | 1% | -21% | -2 | ? | -9%
CCOC(=O)C1CCCN(c2ccc(NC(=O)c3snc4c(=O)[nH]cnc34)cc2)C1 (stereo not given) | -27% | 2% | 2.8µM* | 0 | 1% | 12%
S=C(NCCCc1ccccc1)Nc1ccccc1 | · | 10% | · | · | · | ·
CCCOc1ccc(CNC(=O)CCCN2C(=O)CSc3c2c(C)nn3-c2ccccc2)cc1 | -7% | · | ? | · | · | 9%
COc1cc(NC(=O)CSc2nc(-c3ccco3)cc(C(F)(F)F)n2)cc(OC)c1OC | -22% | · | -2% | · | · | -4%
CN(C)CCCN(C(=O)c1ccc(C(=O)c2ccccc2)cc1)c1nc2ccc(F)cc2s1 | · | -23% | · | 5 | · | ·
CNc1ncnc2c1ncn2[C@H]1C[C@H](OP(=O)(O)O)[C@H](COP(=O)(O)O)O1 | 3% | 28µM* | 0% | 1 | 3% | 6%
SMILES | Tau fluor counter | Sfp PPTase inh | Tau fibril ThT | Coupling enz | JMJD2E inh | Tau FP inhib
O=C(NCCSc1c(-c2ccc(Cl)cc2)[nH]c2ccccc12)c1ccc(S(=O)(=O)N2CCOCC2)cc1 | 4µM*[quencher] | · | -6% | · | · | -14%
COc1ccc(-c2ccc(OC)c(C3C4C=CCC(C)C4C(=O)N3Cc3ccccc3)c2)cc1 (stereo not given) | · | 2% | · | 1 | · | ·
COc1ccc(C2NN=C(c3c[nH]c4ccccc34)C2O)cc1 (stereo not given) | · | 56µM* | · | -4 | · | ·
CN(C)c1ccc(/C=N/NC(=O)c2cc(=O)[nH]c3ccccc23)cc1 | -1% | 5% | -12% | 4 | 1% | 7%
CC(C)NC(=O)C1CCN(c2nc3ccccc3nc2C(F)(F)F)CC1 | -10% | · | -9% | · | · | -6%
CC(=O)c1cccc(NC(=O)Nc2csc3c2CCCC3)c1 | 11µM*[quencher] | -3% | ? | -5 | 3% | ?
CCS(=O)(=O)c1cccc(C(=O)N2CCN(c3nc4c(C)ccc(Cl)c4s3)CC2)c1 | -14% | · | -18% | · | · | 2%
N#Cc1cccc(-c2ccc3ncnc(NCc4ccccc4)c3c2)c1 | · | 8% | · | -1 | · | ·
Cc1ccc(-n2c(-c3ccc(Cl)cc3Cl)n[nH]c2=S)cc1 | · | -5% | · | 0 | · | ·
O=P(O)(O)CP(=O)(O)O | -12% | -5% | -11% | 3 | 0.35µM* | 10%
O=C(C1=C(O)C(=O)N(c2ncccn2)C1c1ccc(Cl)cc1)c1ccco1 (stereo not given) | -6% | -5% | -12% | 2 | 5% | 2%
COc1ccc(/C=C(\C#N)c2nc3ccccc3n2C)c(OC)c1 | ? | · | 14µM* | · | · | 7%
S=C(NCCC(c1ccccc1)c1ccccc1)Nc1ccccc1Cl | ? | 21% | 14% | -3 | -10% | ?
NC(=Nc1ccc(N)cc1)C(N)=Nc1ccc(N)cc1 | ? | 3% | 8.9µM* | -9 | ? | ?
Cc1nnc(-c2cccc(Br)c2)c2cn(-c3ccccc3Cl)nc12 | -6% | 56µM* | -13% | 2 | -4% | -2%
O=C(OCCCN1CCOCC1)c1ccc(O)c(O)c1 | -6% | ? | -11% | 1 | 16µM* | -2%
NS(=O)(=O)c1ccc(NC(=S)NCc2ccccc2)cc1 | -5% | 56µM* | -8% | 0 | -5% | -3%

Screening data as filed in PubChem.
